The full list was thinned out, with hits kept by preference.
DT40 TDP1 CPT – growth inhibition of DT40 Tdp1-/-;hTDP1 cells with camptothecin (screen for TDP1 inhibitors); chicken DT40 Tdp1-/-;hTDP1 cells + 20 nM CPT, ATP luminescence, 48 h; Potency, µM (series often up to 46.2 µM), most hits filed as inhibitors; 420,000 compounds, 12% hits; further: nearly all actives have a fitted effect of over 55% in size
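Chicken DT40 Tdp1-/- cells stably complemented with human TDP1 were seeded at 400 cells/well in medium containing 20 nM camptothecin, exposed to pin-transferred compounds, and grown at 37 °C for at least 48 hr. Viability was read as ATP luminescence.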
HT1080 IDH1KD tx – kills HT-1080 cells with IDH1 knockdown | HT-1080 IDH1 knockdown viability, ATP luminescence, 48 h | Potency, µM (top dose mostly 46.1 µM), most hits filed as cytotoxic | 360,000 compounds, 2% hits | AID 686971
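HT-1080-IDH1KD cells (IDH1 knocked down), 750/well in RPMI with 5% FBS, treated with compound 48 h at 37 degrees C. Viability by CellTiter-Glo luminescence, normalised to DMSO and no-cell wells; concentration-response curves classed.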
IL-1B inflam inh – inflammasome signaling inhibition, IL-1 beta readout; THP-1 LPS/ATP IL-1B secretion, AlphaLISA, 16 h; hits give low values; activity change, % at 57.5 µM; 360,000 compounds, 4.7% hits; AID 743279; in the data active means activity change below about -50%; inconclusive means mostly about -30% to -49%
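Secreted IL-1B measured by AlphaLISA bead assay after 16 h compound exposure of THP-1 cells; compounds (final up to 57.5 uM) added 1 h before LPS (250 ng/mL) and ATP (1.25 mM) stimulation; lower signal means less secretion.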
HT1080NT lethal – kills 2HG-producing HT-1080-NT fibrosarcoma cells; HT-1080-NT fibrosarcoma viability, CellTiter-Glo ATP luminescence, 48 h; Potency, µM (top dose mostly 46.1 µM), actives largely listed as cytotoxic; 360,000 compounds, 1.6% hits; AID 686970;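 further: NT is the 2HG producing partner of a matched IDH1 knockdown line; nearly all actives have a fitted effect of over 55% in size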
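Read-out is CellTiter-Glo luminescence after 10 minutes at room temperature, following 48 hours' compound treatment of HT-1080-NT cells (750 cells/well, RPMI, 5% FBS, 37 degrees C).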
DT40 TDP1 no CPT – qHTS for Inhibitors of human tyrosyl-DNA phosphodiesterase 1 (TDP1): qHTS in cells in absence of CPT; DT40 Tdp1-/- hTDP1 cells, no CPT, ATP luminescence, 48 h; Potency, µM (series often up to 46.2 µM), actives largely listed as inhibitors; 420,000 compounds, 15% hits; AID 686978, 2013; further: nearly all actives have a fitted effect of over 55% in size
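Cells were dispensed at 400 per well, compounds added by pin tool, plates incubated ≥48 hr at 37 °C, then CellTiter-Glo added for 30 min at room temperature before luminescence reading. Line: DT40 Tdp1-/- complemented with hTDP1; camptothecin omitted.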
ALOX12 inh – inhibitors of human 12S-lipoxygenase ALOX12 | Potency, µM (top dose mostly 108 µM), most hits filed as inhibitors | 580,000 compounds, 1.1% hits | AID 1671190 | purified 12hLO, xylenol orange hydroperoxide absorbance
Target sequence (P18054 whole entry, looked up): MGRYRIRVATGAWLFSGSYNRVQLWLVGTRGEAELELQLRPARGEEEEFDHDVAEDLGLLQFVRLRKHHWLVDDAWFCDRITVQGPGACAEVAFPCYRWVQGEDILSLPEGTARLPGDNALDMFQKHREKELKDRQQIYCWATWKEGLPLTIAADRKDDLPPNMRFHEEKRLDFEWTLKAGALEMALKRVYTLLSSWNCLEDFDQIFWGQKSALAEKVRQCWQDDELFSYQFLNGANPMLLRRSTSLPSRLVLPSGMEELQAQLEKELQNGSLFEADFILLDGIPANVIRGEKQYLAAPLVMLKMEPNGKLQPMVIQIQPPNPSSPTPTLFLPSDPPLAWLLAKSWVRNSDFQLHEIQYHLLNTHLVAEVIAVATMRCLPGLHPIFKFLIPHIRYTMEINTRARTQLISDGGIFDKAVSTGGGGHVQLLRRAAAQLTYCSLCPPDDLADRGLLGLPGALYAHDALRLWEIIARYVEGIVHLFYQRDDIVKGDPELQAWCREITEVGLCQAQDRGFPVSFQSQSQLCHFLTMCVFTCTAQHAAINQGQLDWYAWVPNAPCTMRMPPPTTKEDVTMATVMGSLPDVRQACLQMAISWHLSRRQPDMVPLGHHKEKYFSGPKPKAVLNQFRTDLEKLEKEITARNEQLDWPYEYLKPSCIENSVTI
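Hydroperoxide product was detected by ferrous iron/xylenol orange as the 573 to 405 nm absorbance ratio. Arachidonic acid at 40 uM (final) was turned over for 30 min at room temperature by 150 nM human 12hLO, pH 7.0 Hepes buffer, after 15 min compound preincubation.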
A number is an active result; n = inactive; u = inconclusive; x = no result given; [ ] = remark or other dose. Unless noted, the call rests on the fitted dose curve; in most records, active means well fitted curve in the direction sought with a large enough effect; inconclusive means small, poorly fitted or top-dose-only effect, or another doubt; inactive means no such curve, though single readings can be large; an effect the other way counts as inactive or inconclusive.

SMILES | DT40 TDP1 CPT | HT1080 IDH1KD tx | IL-1B inflam inh | HT1080NT lethal | DT40 TDP1 no CPT | ALOX12 inh
CCCCCCCCCCCCCCCC[n+]1ccc(C)c2ccccc21 | 0.708µM | x | x | x | 0.794µM | x
Oc1ccc(Br)cc1CNc1cccc2cccnc12 | u | u | n | u | 25.9µM | n
Cc1cccc(N/N=C(/c2ccccc2)c2ccc(F)cc2)c1C | x | x | x | x | x | 5µM
COCCCN1Cc2cc(NC(=O)Cc3ccc(OC)cc3)ccc2OC(C)C1=O (configuration not stated) | x | x | x | x | x | n
CCN(CCNCC(O)COc1ccccc1C(C)C)c1cccc(C)c1 (configuration not stated) | u | 18µM | -104 | 21µM | 18µM | u
CCOC(=O)c1c(NC(=O)C(C)Sc2cn(CCNC(=O)c3ccc(OC)cc3)c3ccccc23)sc2c1CCC2 (configuration not stated) | 21µM | x | x | x | u | n
COc1ccc(OCC(=O)Nc2nc3cc4c(cc3s2)OCCO4)cc1 | n | n | n | n | n | u
CC(C)(C)CCN1CCCC(COc2ccccc2C(=O)NC2CC2)C1 (configuration not stated) | x | x | x | x | x | n
Cc1ccc2c(c1)COc1c3ccc(C(=O)NCC4CC4)cc3nn1-2 | u | n | n | n | 21µM | n
Cc1cc(C)nc(Nc2nc3ccccc3[nH]2)n1 | n | n | n | n | n | n
CN(Cc1ccccc1)C(=O)COc1ncnc2ccccc12 | x | x | x | x | x | n
COc1ccccc1CNC(=O)CCSCc1cccc(Cl)c1 | n | n | -71.6 | n | n | n
Cc1cccc(-c2nc(CS(=O)CC(=O)NC3CCCCC3)c(C)o2)c1 (configuration not stated) | n | n | n | n | n | n
Cc1cc(C)c2nccc(C)c2c1 | n | x | x | x | n | x
Cc1ccc(C(=O)N(C)C2CCCCC2)cc1Br | x | x | x | x | x | n
COc1ccc(NC2=NS(=O)(=O)C(c3ccccc3)=C2C)cc1Cl | x | x | x | x | x | n
COc1cccc(CN2CCC(N(CCc3ccccc3)Cc3ccccc3)CC2)c1OC | u | u | -62 | u | 29µM | u
CCOC(=O)C(C)On1c(-c2ccccc2)nc2ccc([N+](=O)[O-])cc21 (configuration not stated) | u | n | n | n | 18µM | u
COc1cc(-c2noc(C3CC(=O)N(c4cc(C)ccc4C)C3)n2)cc(OC)c1OC (configuration not stated) | 18µM | x | x | x | 16µM | n
Cc1ccc(CC(=O)Nc2nnc(-c3ccc(F)cc3)o2)c(C)c1 | u | n | n | n | 16µM | x
O=C(CCNc1ccc(Br)cc1)c1cccc([N+](=O)[O-])c1 | 15µM | u | n | 23µM | 18µM | n
Cc1cccc(OCC(=O)N2CCC3(CC2)NC(=O)N(c2cccc(F)c2)N3)c1 | x | x | x | x | x | 2.2µM
O=C(CN1CCC(NC(=O)c2ccco2)CC1)Nc1ccccc1C(F)(F)F | n | n | n | n | u | n
COCCn1nnnc1C(c1ccccn1)N1CCN(c2cc(Cl)ccc2C)CC1 (configuration not stated) | u | n | n | n | u | n
COc1cc(NC(=O)c2nc3nc(C)cc(C(F)F)n3n2)cc(OC)c1OC | x | x | x | x | x | n
Cc1cc2ccccc2n1-c1ccc(C(=O)N2CCC(C(=O)NCc3ccc(F)cc3)CC2)s1 | 20.6µM | x | x | x | 16.4µM | n
O=C(CC1CCCN(c2cnn(CC3CC3)c(=O)c2)C1)N1CCSCC1 (configuration not stated) | x | x | x | x | x | n
C[C@H](NC(=O)c1nc[nH]c1C(=O)NC(c1ccccc1)c1ccccc1)C(=O)OC(C)(C)C | n | u | u | u | u | n
CC1CCCCN1C(=O)c1ccc2c(c1)N(Cc1cccc(Cl)c1)C(=O)c1ccccc1S2=O (configuration not stated) | u | x | x | x | 21µM | u
Cc1cc2cc(CNC(=S)Nc3cccc(Br)c3)ccc2[nH]1 | x | x | x | x | x | 28µM

Source: PubChem BioAssay
